Results on 29 molecules are retold here after PubChem BioAssay (NCATS).

“And” between values parts separate entries of the source, which are not always exact repeats. Identical values can stand only once. Inconclusive results are not listed. Where a call stands in place of a potency, no number is given. The source made the active and inactive calls. Calls come from the whole dose curve; as a rule, active = well fitted curve in the direction sought with a large enough effect; inconclusive = small, poorly fitted or top-dose-only effect, or another doubt; inactive = no such curve, though single readings can be large; an effect the other way counts as inactive or inconclusive.

Sequence of Phospholipid hydroperoxide glutathione peroxidase GPX4 (Homo sapiens) (P36969 whole entry, looked up): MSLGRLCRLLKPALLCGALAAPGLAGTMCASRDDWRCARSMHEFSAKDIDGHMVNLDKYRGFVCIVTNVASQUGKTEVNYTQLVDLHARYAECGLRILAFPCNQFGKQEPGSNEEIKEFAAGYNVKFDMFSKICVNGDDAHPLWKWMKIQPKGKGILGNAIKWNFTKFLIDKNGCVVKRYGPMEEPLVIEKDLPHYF

The first test deals with Phospholipid hydroperoxide glutathione peroxidase GPX4 (Homo sapiens) (UniProt P36969). Briefly: Primary qHTS Assay for Inhibitors of Recombinant Selenoprotein Glutathione Peroxidase 4 (GPX4) (AID 1845192). Note: nearly all actives have a fitted effect of over 65% in size. As to conditions: recombinant GPX4, GR-coupled NADPH fluorescence, 15 min; series mostly up to 50 µM. In outline:
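GR-coupled readout: 100 nM GR, 1 mM GSH, 0.5 mM NADPH; NADPH fluorescence (ex 340/em 450 nm) read at t=0 and after 15 min RT. GPX4 200 nM, preincubated 30 min with compound; substrate 0.5 mM CHP.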
(Quantitative high-throughput screening tests each substance at several concentrations.)
Take `CC1(C)[C@@H](O[C@H]2O[C@H](C(=O)O)[C@@H](O)[C@H](O)[C@H]2O[C@@H]2O[C@H](C(=O)O)[C@@H](O)[C@H](O)[C@H]2O)CC[C@]2(C)[C@H]3C(=O)C=C4[C@@H]5C[C@@](C)(C(=O)O)CC[C@]5(C)CC[C@@]4(C)[C@]3(C)CC[C@@H]12`: the Potency result is “inactive”. For `CC[C@H]1OC(=O)[C@H](C)[C@@H](O[C@H]2C[C@@](C)(OC)[C@@H](O)[C@H](C)O2)[C@H](C)[C@@H](O[C@@H]2O[C@H](C)C[C@H](N(C)C)[C@H]2O)[C@](C)(O)C[C@@H](C)C(=O)[C@H](C)[C@@H](O)[C@]1(C)O`, the Potency result is “inactive”.

As to `COc1cc(/C=C/C(=O)N2CCN(CC(=O)N3CCCC3)CC2)cc(OC)c1OC`, the Potency entry was “inactive”. On the same count and under the same terms, the value for `O=C(O)c1cc(O)c(O)c(O)c1` was “inactive”; that for `O=C(O)[C@H](O)[C@@H](O)[C@H](O)[C@H](O)CO` was “inactive”; that for `CN1[C@@H]2CC[C@H]1CC(OC(=O)C(CO)c1ccccc1)C2` (stereo not given in full) was “inactive”. Same read-out and setting: with `CCOc1ccc2nc(S(N)(=O)=O)sc2c1` the entry was “inactive”; with `Cc1cc(O)c2ccccc2c1O`, “inactive”; with `CC1(C)S[C@@H]2[C@H](NC(=O)[C@H](N)c3ccc(O)cc3)C(=O)N2[C@H]1C(=O)O`, “inactive”. As for `Nc1ccc(O)c(C(=O)O)c1`, the Potency entry is “inactive”. Still for that read-out and setting: with `CC(C(=O)O)c1ccc2c(c1)[nH]c1ccc(Cl)cc12` (stereo not given) the entry was “inactive”.

Another test concerns the target Luciferin 4-monooxygenase (Photinus pyralis) (UniProt P08659). Briefly: Primary firefly luciferase (FLuc) qHTS assay for identification of artifact compounds. (AID 1845220). Note: nearly all actives have a fitted effect of over 60% in size. As to conditions: purified firefly luciferase, luminescence, 5 min; series mostly up to 54.1 µM. In outline: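 Reaction readout was CCD-imaged luminescence, taken 5 min after adding 10 nM purified firefly enzyme to compound-treated wells holding 10 uM luciferin and ATP in pH 7.6 buffer.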
With `CC1(C)[C@@H](O[C@H]2O[C@H](C(=O)O)[C@@H](O)[C@H](O)[C@H]2O[C@@H]2O[C@H](C(=O)O)[C@@H](O)[C@H](O)[C@H]2O)CC[C@]2(C)[C@H]3C(=O)C=C4[C@@H]5C[C@@](C)(C(=O)O)CC[C@]5(C)CC[C@@]4(C)[C@]3(C)CC[C@@H]12`, the Potency result is “inactive”. On the same count and under the same terms, with `COC(=O)[C@H]1[C@H]2C[C@@H]3c4[nH]c5cc(OC)ccc5c4CCN3C[C@H]2C[C@@H](OC(=O)/C=C/c2cc(OC)c(OC)c(OC)c2)[C@@H]1OC` the entry was “inactive”; with `COc1cc(/C=C/C(=O)N2CCN(CC(=O)N3CCCC3)CC2)cc(OC)c1OC`, “inactive”; with `CN1[C@@H]2CC[C@H]1CC(OC(=O)C(CO)c1ccccc1)C2` (stereo not given in full), “inactive”. Still for that read-out and setting: with `CC1(C)S[C@@H]2[C@H](NC(=O)[C@H](N)c3ccc(O)cc3)C(=O)N2[C@H]1C(=O)O` the entry was “inactive”; with `CC(C(=O)O)c1ccc2c(c1)[nH]c1ccc(Cl)cc12` (stereo not given), “inactive”.

System in another test: not listed separately
Kind of test: Primary fluorescence-based thiol-reactive (MSTI) qHTS assay for identification of artifact compounds. (AID 1845221).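 Note: thiol-reactive compounds lower the probe fluorescence signal; nearly all actives have a fitted effect of over 65% in size.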 As to conditions: MSTI thiol-reactivity probe, 1 h; series mostly up to 53.8 µM. In outline:
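Compounds were incubated 1 h at room temperature in the dark with the MSTI probe (4 uM) in PBS pH 7.4, 2% DMSO. Signals were normalized between Acetyl-MSTI and MSTI.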
For `CC1(C)[C@@H](O[C@H]2O[C@H](C(=O)O)[C@@H](O)[C@H](O)[C@H]2O[C@@H]2O[C@H](C(=O)O)[C@@H](O)[C@H](O)[C@H]2O)CC[C@]2(C)[C@H]3C(=O)C=C4[C@@H]5C[C@@](C)(C(=O)O)CC[C@]5(C)CC[C@@]4(C)[C@]3(C)CC[C@@H]12`, the outcome was inactive. The same measure, in the same setting: with `COc1cc(/C=C/C(=O)N2CCN(CC(=O)N3CCCC3)CC2)cc(OC)c1OC` the entry was “inactive”; with `CN1[C@@H]2CC[C@H]1CC(OC(=O)C(CO)c1ccccc1)C2` (stereo not given in full), “inactive”; with `CC(C(=O)O)c1ccc2c(c1)[nH]c1ccc(Cl)cc12` (stereo not given), “inactive”.

A further test has as its system Nanoluciferase (engineered Oplophorus gracilirostris luciferase). Briefly: Primary Nanoluciferase (NLuc) qHTS assay for identification of artifact compounds. (AID 1845222). As to conditions: NLuc-conditioned medium, Nano-Glo luminescence, 5 min; series mostly up to 54.1 µM. In outline: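 Concentration-response data were obtained by luminescence after 5 min with Nano-Glo substrate at 1:100. The enzyme was diluted S16 NLuc-expressing cell medium, preincubated with compound for 15 min at RT. Curves were fitted with a 4-parameter Hill model.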
Take `COC(=O)[C@H]1[C@H]2C[C@@H]3c4[nH]c5cc(OC)ccc5c4CCN3C[C@H]2C[C@@H](OC(=O)/C=C/c2cc(OC)c(OC)c(OC)c2)[C@@H]1OC`: the Potency result is “inactive”. Same read-out and setting: the value for `COc1cc(/C=C/C(=O)N2CCN(CC(=O)N3CCCC3)CC2)cc(OC)c1OC` was “inactive”; that for `CN1[C@@H]2CC[C@H]1CC(OC(=O)C(CO)c1ccccc1)C2` (stereo not given in full) was “inactive”. With `CC1(C)S[C@@H]2[C@H](NC(=O)[C@H](N)c3ccc(O)cc3)C(=O)N2[C@H]1C(=O)O`, the Potency result was “inactive”.

System in a further test: not listed separately
Briefly: Primary redox qHTS assay for identification of artifact compounds. (AID 1845223). As to conditions: Amplex Red/HRP redox cycling with DTT, fluorescence; series mostly up to 53.8 µM. The gist of the method: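 Amplex Red (25 uM) and HRP (250 mU/mL) in HBSS, with compounds for 15 min, then 250 uM DTT for 30 min, room temperature, dark. Fluorescence 525/598 nm read; normalized to DMSO and 10 uM DA3003; Hill fit.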
In the case of `CC1(C)[C@@H](O[C@H]2O[C@H](C(=O)O)[C@@H](O)[C@H](O)[C@H]2O[C@@H]2O[C@H](C(=O)O)[C@@H](O)[C@H](O)[C@H]2O)CC[C@]2(C)[C@H]3C(=O)C=C4[C@@H]5C[C@@](C)(C(=O)O)CC[C@]5(C)CC[C@@]4(C)[C@]3(C)CC[C@@H]12`, the result was inactive.

Consider `COc1cc(/C=C/C(=O)N2CCN(CC(=O)N3CCCC3)CC2)cc(OC)c1OC`, for which the molecule was called inactive.

On to `CN1[C@@H]2CC[C@H]1CC(OC(=O)C(CO)c1ccccc1)C2` (stereo not given in full), for which the call was inactive. In the case of `CC1(C)S[C@@H]2[C@H](NC(=O)[C@H](N)c3ccc(O)cc3)C(=O)N2[C@H]1C(=O)O`, the molecule was classed as inactive. Turning to `CC(C(=O)O)c1ccc2c(c1)[nH]c1ccc(Cl)cc12` (stereo not given), the molecule was classed as inactive.

System in another test: not listed separately
Kind of test: qHTS profiling for inhibitors of Plasmodium falciparum proliferation (AID 504749). Note: nearly all actives have a fitted effect of over 60% in size. As to conditions: P. falciparum in erythrocytes, SYBR Green DNA, 72 h; at 28.7 µM (top of the series); parasite line A. The gist of the method: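 Parasite proliferation within erythrocytes, 72 h exposure. Endpoint: SYBR Green I fluorescence after overnight lysis at room temperature. Controls: 0.29 uM artemisinin, DMSO.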
Take `C=CCN1C(=O)C(CC(C)C)NC1=S` (stereo not given): the activity, negative = inhibition was -18.4% (inactive) and 2.94% (inactive).

For `CN1CCN(c2cc3c(nn2)Oc2ccccc2N3C)CC1`, the activity, negative = inhibition is 11.3% (inactive).

Regarding `O=C(/C=C/c1ccccc1)NCCO`, the activity, negative = inhibition was 4.35% (inactive). On to `Cc1[nH]cnc1CN1CCc2c(c3ccccc3n2C)C1=O`, for which the activity, negative = inhibition is 12% (inactive).

Take `Nc1ccc(C(=O)O)c(O)c1`: the activity, negative = inhibition is 9.01% (inactive). Still for that read-out and setting: with `CCCC(=O)OC[C@@H](OC(=O)CCC)[C@@H](OC(=O)CCC)[C@H](Cn1c2nc(=O)[nH]c(=O)c-2nc2cc(C)c(C)cc21)OC(=O)CCC` the figure was -28.7% (inactive); with `COc1cc(/C=C/C(=O)N2CCN(CC(=O)N3CCCC3)CC2)cc(OC)c1OC`, 1.12% (inactive). Still for that read-out and setting: with `O=C(O)c1cc(O)c(O)c(O)c1` the figure was -23.1% (inactive). Still for that read-out and setting: with `O=C(O)[C@H](O)[C@@H](O)[C@H](O)[C@H](O)CO` the figure was 1.4% (inactive); with `O=C(O)/C=C/C(O)c1ccc(Cl)cc1` (stereo not given), 0.108% (inactive); with `O=C(O)COc1ccc(C(=O)c2cccs2)c(Cl)c1Cl`, 17.6% (inactive) and 6.75% (inactive).

For the molecule `C=C(Nc1ccc(OCC)cc1)Nc1ccc(OCC)cc1`, the activity, negative = inhibition was 1.26% (inactive) and 13.3% (inactive). Turning to `Cc1ccc(O)c(-n2nc3ccccc3n2)c1`, the activity, negative = inhibition was 4.17% (inactive). On to `CCCCC[C@H](O)/C=C/[C@@H]1[C@@H](C/C=C\CCCC(=O)O)[C@@H](O)C[C@H]1O`, for which the activity, negative = inhibition was 7.31% (inactive). With `CN1[C@@H]2CC[C@H]1CC(OC(=O)C(CO)c1ccccc1)C2` (stereo not given in full), the activity, negative = inhibition is -2.42% (inactive). Turning to `CCOc1ccc2nc(S(N)(=O)=O)sc2c1`, the activity, negative = inhibition was -5.98% (inactive). On the same count and under the same terms, with `Oc1c(Br)cc(Br)c2cccnc12` the figure was -4.99% (inactive); with `Cc1cc(O)c2ccccc2c1O`, 7.28% (inactive). Same read-out and setting: with `O=C(Nc1ccc(C(=O)O)c(O)c1)c1ccccc1` the figure was -20.7% (inactive); with `Nc1ccc(O)c(C(=O)O)c1`, -0.61% (inactive). Still for that read-out and setting: with `Clc1ccccc1-c1nc(-c2ccncc2)no1` the figure was 11.4% (inactive); with `Cc1ccccc1CNc1ncnc2c1ncn2C1OC(CO)C(O)C1O` (stereo not given), 17.8% (inactive); with `O=C1CN(/N=C/c2ccc(-c3ccc([N+](=O)[O-])cc3)o2)C(=O)N1`, -11.3% (inactive). On to `CC1(C)C[C@@H]1C(=O)N/C(=C\CCCCSC[C@H](N)C(=O)O)C(=O)O`, for which the activity, negative = inhibition is 10.1% (inactive). Still for that read-out and setting: with `CC(C(=O)O)c1ccc2c(c1)[nH]c1ccc(Cl)cc12` (stereo not given) the figure was 3.75% (inactive).
